Measurements: PubChem BioAssay (NCI)
Compounds without any hit were thinned out: in the full panel of roughly 83,000, 20% have a hit.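 Compound tested at a single concentration for 48 hours in 96-well plates; a percent growth value below 10 was scored as active.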 Active and inactive are the calls of the source.

Key:
Assay in all cases: NCI-60 one-dose screen, 48 h (100 = growth as untreated, 0 = no growth, -100 = all killed)
Conditions in all cases: 10 µM
SK-MEL-2 melanoma = tested on: SK-MEL-2 melanoma
EKVX NSCLC = tested on: EKVX NSCLC
SN12C renal = tested on: SN12C renal
UO-31 renal = tested on: UO-31 renal
TK-10 renal = tested on: TK-10 renal
ACHN renal = tested on: ACHN renal
CAKI-1 renal = tested on: CAKI-1 renal
CCRF-CEM leukemia = tested on: CCRF-CEM leukemia
MOLT-4 leukemia = tested on: MOLT-4 leukemia
RPMI-8226 leukemia = tested on: RPMI-8226 leukemia
OVCAR-8 ovarian = tested on: OVCAR-8 ovarian
OVCAR-5 ovarian = tested on: OVCAR-5 ovarian
OVCAR-4 ovarian = tested on: OVCAR-4 ovarian
SK-OV-3 ovarian = tested on: SK-OV-3 ovarian
IGROV1 ovarian = tested on: IGROV1 ovarian
OVCAR-3 ovarian = tested on: OVCAR-3 ovarian
HS 578T breast = tested on: HS 578T breast
NCI/ADR-RES ovarian = tested on: NCI/ADR-RES ovarian
SR leukemia = tested on: SR leukemia
A498 renal = tested on: A498 renal

Measured: growth

N#Cc1c(Cl)nc(SCc2ccc(F)cc2)nc1-c1ccc(F)cc1
inactive: SK-MEL-2 melanoma 97.9% | EKVX NSCLC 89.1% | SN12C renal 80.9% | UO-31 renal 87.1% | TK-10 renal 98.2% | ACHN renal 99.5% | CAKI-1 renal 94.9% | CCRF-CEM leukemia 86.7% | MOLT-4 leukemia 80.6% | RPMI-8226 leukemia 91.4% | OVCAR-8 ovarian 89.2% | OVCAR-5 ovarian 95.6% | OVCAR-4 ovarian 95% | SK-OV-3 ovarian 103% | IGROV1 ovarian 109% | OVCAR-3 ovarian 111% | HS 578T breast 95.2% | NCI/ADR-RES ovarian 86.6%

O=C(CSc1nnc(-c2ccc3nc(-c4ccccc4)[nH]c3c2)o1)Nc1ccc(Cl)cc1
inactive: SK-MEL-2 melanoma 45% | EKVX NSCLC 48.6% | SN12C renal 46.1% | UO-31 renal 40.1% | TK-10 renal 55% | ACHN renal 29.5% | CAKI-1 renal 30.5% | CCRF-CEM leukemia 13.7% | SR leukemia 29.1% | RPMI-8226 leukemia 29.6% | OVCAR-8 ovarian 21.2% | OVCAR-5 ovarian 65.1% | OVCAR-4 ovarian 61.9% | SK-OV-3 ovarian 55.9% | IGROV1 ovarian 52.6% | OVCAR-3 ovarian 62.9% | NCI/ADR-RES ovarian 38.5%
active: MOLT-4 leukemia 7.63%

O=C(Nc1ccc(OCC(=O)c2ccccc2)cc1)Nc1ccc(Cl)c(C(F)(F)F)c1
active: SK-MEL-2 melanoma -53.7% | CCRF-CEM leukemia 9.86% | RPMI-8226 leukemia 7.07%
inactive: EKVX NSCLC 17.2% | SN12C renal 24.9% | UO-31 renal 17.6% | TK-10 renal 49.2% | ACHN renal 18.1% | CAKI-1 renal 20.2% | OVCAR-8 ovarian 29.8% | OVCAR-5 ovarian 35.8% | OVCAR-4 ovarian 22.9% | SK-OV-3 ovarian 16.4% | IGROV1 ovarian 28.9% | OVCAR-3 ovarian 23.8% | NCI/ADR-RES ovarian 18.5%

O=C(CSc1nnc(-c2c[nH]c3ccccc23)n1-c1ccccc1)c1ccc(Br)cc1
active: SK-MEL-2 melanoma -19.5%
inactive: EKVX NSCLC 10.8% | SN12C renal 72.9% | UO-31 renal 26% | TK-10 renal 64.9% | ACHN renal 37.4% | CAKI-1 renal 44.3% | CCRF-CEM leukemia 86.4% | MOLT-4 leukemia 92.2% | SR leukemia 90.8% | RPMI-8226 leukemia 54.4% | OVCAR-8 ovarian 43.5% | OVCAR-5 ovarian 58.3% | OVCAR-4 ovarian 46.2% | SK-OV-3 ovarian 48.6% | IGROV1 ovarian 64.1% | OVCAR-3 ovarian 42.5% | NCI/ADR-RES ovarian 26.3%

COc1ccc(/C=C/C(=O)c2ccc(S(=O)(=O)NCCNc3nc(Nc4ccc(F)cc4)nc(N(C)C)n3)cc2)cc1
inactive: SK-MEL-2 melanoma 74.7% | EKVX NSCLC 34.1% | SN12C renal 14.5% | UO-31 renal 14% | TK-10 renal 70.3% | ACHN renal 16.2% | CAKI-1 renal 27.4% | CCRF-CEM leukemia 16% | RPMI-8226 leukemia 10.5% | OVCAR-8 ovarian 50.6% | OVCAR-5 ovarian 42.5% | OVCAR-4 ovarian 21.8% | SK-OV-3 ovarian 76% | IGROV1 ovarian 43.6% | OVCAR-3 ovarian 15.7% | HS 578T breast 39% | NCI/ADR-RES ovarian 28.1%
active: MOLT-4 leukemia 9.26% | SR leukemia 3.4%

O=C(c1ccc(Cl)cc1)C1[C@H](c2ccc(Br)cc2)[C@@H](c2ccccc2)NC12C(=O)Nc1ccccc12 (stereo not given in full)
inactive: TK-10 renal 14.5% | OVCAR-4 ovarian 12% | SK-OV-3 ovarian 12.7%
active: SK-MEL-2 melanoma -62.7% | EKVX NSCLC 4.42% | SN12C renal -78.1% | UO-31 renal 2.46% | ACHN renal -5.73% | CAKI-1 renal 0.681% | CCRF-CEM leukemia -0.656% | RPMI-8226 leukemia -8.78% | OVCAR-8 ovarian 7.73% | OVCAR-5 ovarian -25.8% | IGROV1 ovarian 6.67% | OVCAR-3 ovarian -30.1% | HS 578T breast -8.79% | NCI/ADR-RES ovarian -53.1%

O=C(c1ccc(Cl)cc1)C1[C@H](c2ccc(Br)cc2)[C@@H](c2ccccc2)NC12C(=O)Nc1ccc(Br)cc12 (stereo not given in full)
active: SK-MEL-2 melanoma -93.4% | EKVX NSCLC -61.1% | SN12C renal -97.1% | UO-31 renal -75.7% | TK-10 renal -78.7% | ACHN renal -39.6% | CAKI-1 renal -93.9% | CCRF-CEM leukemia -7.91% | MOLT-4 leukemia -33% | RPMI-8226 leukemia -6.16% | OVCAR-8 ovarian -56.7% | OVCAR-5 ovarian -91.2% | OVCAR-4 ovarian -0.87% | SK-OV-3 ovarian 2.89% | IGROV1 ovarian -78.3% | OVCAR-3 ovarian -89.7% | HS 578T breast -16.6% | NCI/ADR-RES ovarian -85.6%

COc1ccc(C(=O)/C=C/c2cc(F)cc(C(F)(F)F)c2)cc1S(N)(=O)=O
inactive: SK-MEL-2 melanoma 12.8% | A498 renal 88.2% | SK-OV-3 ovarian 42.1%
active: EKVX NSCLC 7.02% | SN12C renal -69.1% | UO-31 renal -92.7% | ACHN renal -100% | CAKI-1 renal -85.7% | CCRF-CEM leukemia 4.86% | MOLT-4 leukemia 1.63% | SR leukemia 3.04% | RPMI-8226 leukemia 2.99% | OVCAR-8 ovarian -44.1% | OVCAR-5 ovarian -59.9% | OVCAR-4 ovarian -98% | IGROV1 ovarian -53.6% | OVCAR-3 ovarian -95.3% | HS 578T breast -25.7% | NCI/ADR-RES ovarian 5.77%

CC(=O)Nc1ccc(-c2cn(-c3cccc(C(=O)Nc4cc(CN5CCOCC5)cc(C(F)(F)F)c4)c3)nn2)cn1
inactive: NCI/ADR-RES ovarian 67.9%
active: SK-MEL-2 melanoma -84.6% | EKVX NSCLC -88.1% | SN12C renal -93.2% | UO-31 renal -93.5% | ACHN renal -100% | CAKI-1 renal -91.9% | A498 renal -95.5% | CCRF-CEM leukemia -5.47% | MOLT-4 leukemia -22.2% | SR leukemia 0.486% | RPMI-8226 leukemia 2.68% | OVCAR-8 ovarian -37% | OVCAR-5 ovarian -95% | OVCAR-4 ovarian -82.6% | SK-OV-3 ovarian -67.6% | IGROV1 ovarian -84.6% | OVCAR-3 ovarian -54.5% | HS 578T breast -46.2%

Nc1nc2c(F)c(F)c(F)c(F)c2s1
inactive: SK-MEL-2 melanoma 106% | EKVX NSCLC 46.1% | SN12C renal 113% | UO-31 renal 91% | TK-10 renal 101% | ACHN renal 114% | CAKI-1 renal 85.7% | CCRF-CEM leukemia 106% | MOLT-4 leukemia 105% | SR leukemia 86.5% | RPMI-8226 leukemia 108% | OVCAR-8 ovarian 99.7% | OVCAR-5 ovarian 104% | OVCAR-4 ovarian 104% | SK-OV-3 ovarian 99.5% | IGROV1 ovarian 101% | OVCAR-3 ovarian 104% | HS 578T breast 100% | NCI/ADR-RES ovarian 104%

CCCCOc1ccc(Nc2nc3ccccc3nc2Nc2ccc(OCCCC)cc2)cc1
inactive: SK-MEL-2 melanoma 99.5% | EKVX NSCLC 82.2% | SN12C renal 95.9% | UO-31 renal 85.3% | TK-10 renal 91.9% | ACHN renal 97.7% | CAKI-1 renal 91.8% | CCRF-CEM leukemia 69.1% | MOLT-4 leukemia 68.3% | SR leukemia 80.1% | RPMI-8226 leukemia 57.8% | OVCAR-8 ovarian 92.3% | OVCAR-5 ovarian 128% | OVCAR-4 ovarian 93.6% | SK-OV-3 ovarian 106% | IGROV1 ovarian 108% | OVCAR-3 ovarian 68.9% | HS 578T breast 103% | NCI/ADR-RES ovarian 94.3%
